Laboratory results as given in the supplement of paper PMC3334620.
Over roughly 33,000 sequences, “E-score (-0.5 to 0.5)” has its median near -0.017; the highest 2% begin near 0.3. Many of the other results were omitted from the sample, so the highest values are more common in it than they were.

What follows are sequences tested against T1, Sut1 (UniProt P53032) (assay: PBM E-score (8-mer binding enrichment) (E-score (-0.5 to 0.5)); higher = stronger / more preferred TF binding). Details: protein concentration: 200 nM; construct: GST-full length.
T1 sequence: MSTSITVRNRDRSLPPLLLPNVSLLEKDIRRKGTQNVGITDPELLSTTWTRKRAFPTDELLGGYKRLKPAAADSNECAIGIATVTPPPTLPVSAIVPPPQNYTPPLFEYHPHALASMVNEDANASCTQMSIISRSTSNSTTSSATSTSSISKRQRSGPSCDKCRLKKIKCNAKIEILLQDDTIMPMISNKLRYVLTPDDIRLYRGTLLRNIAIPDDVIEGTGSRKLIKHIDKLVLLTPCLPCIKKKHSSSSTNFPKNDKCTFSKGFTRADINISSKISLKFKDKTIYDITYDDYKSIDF
In short: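 Using PURExpress in vitro transcription/translation, GST-tagged yeast transcription factors were made in full-length or DNA-binding-domain form. These were applied at about 100-200 nM to double-stranded universal all-10-mer Agilent arrays, and bound protein was detected with fluorescent anti-GST. Scans were normalised with masliner before the Universal PBM Analysis Suite assigned E-scores to ungapped eight-base words pooled with their reverse complements.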
In the case of ACGGGTGA, the “PBM E-score” value is reported as -0.0761. In the case of ATATTATG, the “PBM E-score” value is reported as 0.362. In the case of GTATACAA, the “PBM E-score” value is reported as 0.179. In the case of AAAACTCG, the “PBM E-score” value is reported as 0.199. With GTTCGACA the “PBM E-score” value was -0.0722. For CCCAAACA, the “PBM E-score” value was 0.00961. With AAATGTAA the “PBM E-score” value was 0.206. In the case of AATCGGAA, the “PBM E-score” value is reported as 0.38. ACAAACAC was tested, and the “PBM E-score” value was 0.185. With AGGCCATC the “PBM E-score” value was -0.149. In the case of AGGTCTTC, the “PBM E-score” value is reported as -0.256. In the case of ACTCCGCG, the “PBM E-score” value is reported as 0.476. AGAGTTTA was tested, and the “PBM E-score” value was 0.27. AAATTTCA was tested, and the “PBM E-score” value was 0.00137. For CATAGCCC, the “PBM E-score” value was -0.196. With CGGACTGC the “PBM E-score” value was 0.377. In the case of CGCGCAAC, the “PBM E-score” value is reported as -0.114. With CGTACTCC the “PBM E-score” value was 0.348. ATTAAGAC was tested, and the “PBM E-score” value was 0.123. With CCGAAAAC the “PBM E-score” value was 0.164. For GGAGTAAC, the “PBM E-score” value was 0.258. CCGGAACA was tested, and the “PBM E-score” value was 0.304. With CCGATAAG the “PBM E-score” value was 0.111. With AATAATTA the “PBM E-score” value was 0.329. With CGTTCGGA the “PBM E-score” value was 0.385. ATCGCAAA was tested, and the “PBM E-score” value was 0.0837. For CACGGTAA, the “PBM E-score” value was 0.0752. In the case of GAGTTATA, the “PBM E-score” value is reported as 0.2. With CGCCCGGC the “PBM E-score” value was -0.0194. For ACTACTCC, the “PBM E-score” value was 0.226. In the case of ATGGAGTA, the “PBM E-score” value is reported as 0.179. For CTCCGCGA, the “PBM E-score” value was 0.35. In the case of AACTCGGG, the “PBM E-score” value is reported as -0.135. In the case of CGCCGAAA, the “PBM E-score” value is reported as -0.00015. With GCCCGCAA the “PBM E-score” value was -0.0979. In the case of CGTACTAC, the “PBM E-score” value is reported as 0.0559. For CTGGTTTA, the “PBM E-score” value was -0.0882. In the case of GAGGTGGA, the “PBM E-score” value is reported as -0.151. AACCGGAT was tested, and the “PBM E-score” value was 0.222. For ATAATTAC, the “PBM E-score” value was 0.283. In the case of ATACGGAG, the “PBM E-score” value is reported as 0.362. For ATCCTTCG, the “PBM E-score” value was 0.0447. For CGGATAAC, the “PBM E-score” value was 0.264. For ATATCGGA, the “PBM E-score” value was 0.331. In the case of ATAAATTA, the “PBM E-score” value is reported as 0.326. For ATTTTCCG, the “PBM E-score” value was 0.4. In the case of ACCCGGTC, the “PBM E-score” value is reported as -0.124. In the case of ACCAACCC, the “PBM E-score” value is reported as -0.212. CTCCGGTA was tested, and the “PBM E-score” value was 0.413. With CGATCTCA the “PBM E-score” value was -0.0333. With CATTCCGG the “PBM E-score” value was 0.194. With CAACCTAC the “PBM E-score” value was 0.0861. With TACTCTCA the “PBM E-score” value was 0.0648. With GCGGAGCA the “PBM E-score” value was 0.152. ATAATATG was tested, and the “PBM E-score” value was 0.286. With AAGCTCTC the “PBM E-score” value was -0.127. In the case of AAGTCTGA, the “PBM E-score” value is reported as -0.193. CACTCACG was tested, and the “PBM E-score” value was -0.0637. With GTATAAAC the “PBM E-score” value was 0.227. AGGAGAGA was tested, and the “PBM E-score” value was -0.0542. With CGTAGCCC the “PBM E-score” value was -0.274. With GGCCGTTA the “PBM E-score” value was 0.137. In the case of TACGCGTA, the “PBM E-score” value is reported as -0.0808. TAAAAACA was tested, and the “PBM E-score” value was 0.188. AAAATGAA was tested, and the “PBM E-score” value was 0.0412. In the case of CCAACCAG, the “PBM E-score” value is reported as -0.187. ATATAGAG was tested, and the “PBM E-score” value was 0.0735. In the case of GCCGATAA, the “PBM E-score” value is reported as 0.00363. For GCTAGTAC, the “PBM E-score” value was -0.14. GAAACGGA was tested, and the “PBM E-score” value was 0.284. With AATGTCCA the “PBM E-score” value was 0.0363. In the case of CCCTCAGA, the “PBM E-score” value is reported as -0.309. In the case of GGGGGTTA, the “PBM E-score” value is reported as -0.405. With ACGTGGTG the “PBM E-score” value was -0.133. In the case of GGGCTACC, the “PBM E-score” value is reported as -0.227. ACGTCCGC was tested, and the “PBM E-score” value was -0.121. With GTCCGCAA the “PBM E-score” value was 0.298. For CGAGCTCG, the “PBM E-score” value was -0.0197. For CGGAGTAC, the “PBM E-score” value was 0.487. AATAATAC was tested, and the “PBM E-score” value was 0.202. AAAAAGTA was tested, and the “PBM E-score” value was 0.125. In the case of AGTCCTGC, the “PBM E-score” value is reported as -0.19. In the case of AAAAGATG, the “PBM E-score” value is reported as 0.0556. For ACCGAACA, the “PBM E-score” value was 0.121. For AACGGACG, the “PBM E-score” value was 0.0275. For ATTCCGAA, the “PBM E-score” value was 0.378. With CCGGATAA the “PBM E-score” value was 0.285. In the case of CGAGGGTC, the “PBM E-score” value is reported as -0.194. With AGTCCGCA the “PBM E-score” value was 0.441. GCCCGGAC was tested, and the “PBM E-score” value was 0.328. GCAATTGC was tested, and the “PBM E-score” value was -0.0673. For ATTCCGAG, the “PBM E-score” value was 0.341. With CGGAGAGA the “PBM E-score” value was 0.317. With CTACGGAC the “PBM E-score” value was 0.169. With AAATCCGT the “PBM E-score” value was 0.149. With CCTTCAGA the “PBM E-score” value was -0.0889. In the case of GCCAAGGC, the “PBM E-score” value is reported as -0.29. With CACACGGA the “PBM E-score” value was 0.12. ACCTCTCG was tested, and the “PBM E-score” value was -0.047. In the case of GGAGACAA, the “PBM E-score” value is reported as 0.0139. With ACCCGGAC the “PBM E-score” value was 0.323. For AAGTTACC, the “PBM E-score” value was 0.158. With CCCGGACG the “PBM E-score” value was -0.12. In the case of GTCAAGAA, the “PBM E-score” value is reported as 0.108. In the case of AACTCCGC, the “PBM E-score” value is reported as 0.492. CCCCCGAA was tested, and the “PBM E-score” value was -0.0826. For AAGTCTAC, the “PBM E-score” value was 0.004. ATGCAGCA was tested, and the “PBM E-score” value was -0.134. With TCCGGCAA the “PBM E-score” value was 0.33. AACCGAAT was tested, and the “PBM E-score” value was 0.099. AGGAGTGC was tested, and the “PBM E-score” value was -0.143. With ATGGTCGG the “PBM E-score” value was 0.0544. With CTGAACAC the “PBM E-score” value was -0.0309. In the case of AAACAAAA, the “PBM E-score” value is reported as 0.197. TAATATCA was tested, and the “PBM E-score” value was 0.306. With GAAACTAC the “PBM E-score” value was 0.145. For CCCAAAGC, the “PBM E-score” value was -0.0681. In the case of CGATTGAG, the “PBM E-score” value is reported as -0.0533. CCGGCCGA was tested, and the “PBM E-score” value was 0.0979. In the case of CGCCGAGA, the “PBM E-score” value is reported as 0.0729. TCAGGAGA was tested, and the “PBM E-score” value was 0.0262. For ATTAATGA, the “PBM E-score” value was 0.267. With AGACTTAA the “PBM E-score” value was -0.137. In the case of TAATTTCA, the “PBM E-score” value is reported as 0.346. In the case of GCCTGGCA, the “PBM E-score” value is reported as -0.3. With AAAACTGG the “PBM E-score” value was 0.149. CTTTTCTC was tested, and the “PBM E-score” value was 0.107. With CTTTATTA the “PBM E-score” value was 0.261. GGAGTTAA was tested, and the “PBM E-score” value was 0.337. With AACAAATG the “PBM E-score” value was 0.159. CGCACACA was tested, and the “PBM E-score” value was -0.161. In the case of GTCCGGCA, the “PBM E-score” value is reported as 0.317. With AGCGGAGG the “PBM E-score” value was -0.201. With TACAATGA the “PBM E-score” value was 0.153. With AAGGTCCT the “PBM E-score” value was -0.239. In the case of CTGCCCAG, the “PBM E-score” value is reported as -0.222. ATAGTCCC was tested, and the “PBM E-score” value was -0.206. AGAACCTC was tested, and the “PBM E-score” value was -0.0985. In the case of AAAAAACA, the “PBM E-score” value is reported as 0.313. CTTACTCC was tested, and the “PBM E-score” value was 0.365. ATGGTGTC was tested, and the “PBM E-score” value was -0.14. ACAAGTCG was tested, and the “PBM E-score” value was -0.264. For AGTACCTG, the “PBM E-score” value was 0.0244. With GCTATCAA the “PBM E-score” value was 0.119. With GTCTCGTA the “PBM E-score” value was -0.0582. In the case of ATATATAC, the “PBM E-score” value is reported as 0.31. TCCGGGAA was tested, and the “PBM E-score” value was 0.356. In the case of ATAAAAAT, the “PBM E-score” value is reported as 0.252. For GTTTCGGA, the “PBM E-score” value was 0.334. GACACTGA was tested, and the “PBM E-score” value was 0.0506. With AAACGGAC the “PBM E-score” value was 0.147. In the case of AGTAGAGG, the “PBM E-score” value is reported as -0.308. AATATATA was tested, and the “PBM E-score” value was 0.325. With TTGATAAA the “PBM E-score” value was 0.328. For AGTCGGAA, the “PBM E-score” value was 0.243. With GAACGTGC the “PBM E-score” value was -0.234. In the case of AGCTCGGC, the “PBM E-score” value is reported as -0.00249. In the case of AAGAGATC, the “PBM E-score” value is reported as -0.168. With AATCGTTG the “PBM E-score” value was 0.0316. GCAGCTCC was tested, and the “PBM E-score” value was 0.00727. With ATTCCCTA the “PBM E-score” value was 0.11. For AGCCGGAT, the “PBM E-score” value was 0.125. In the case of CCCGTCCA, the “PBM E-score” value is reported as -0.198. For CTACACCC, the “PBM E-score” value was -0.286. AATCCCAG was tested, and the “PBM E-score” value was 0.0474. With CAAGAGAA the “PBM E-score” value was 0.0231. For GCCGGACA, the “PBM E-score” value was 0.273. In the case of ATATATAA, the “PBM E-score” value is reported as 0.351. With CAATATAG the “PBM E-score” value was 0.1. In the case of GATGGTGC, the “PBM E-score” value is reported as -0.409. ATCGGACC was tested, and the “PBM E-score” value was 0.353. In the case of TTAGCCAA, the “PBM E-score” value is reported as -0.0233. With CAACAGTC the “PBM E-score” value was 0.0186. With GAAAAATA the “PBM E-score” value was 0.306.
